# Reference: article PMC7862700, “An all-to-all approach to the identification of sequence-specific readers for epigenetic DNA modifications on cytosine”
# What was measured:
# Assay in all cases: DAPPL (digital affinity profiling via proximity ligation, sequencing); 10 mM Tris-HCl pH 7.5, 50 mM NaCl, 1 mM DTT, 4% glycerol, room temperature, 30 min; GST-TFs on glutathione beads, 16-mer random dsDNA library, 0.1% formaldehyde crosslink after washing; high values mean tight binding
# FLI1 = molecular target: T1, FLI1 (Homo sapiens, UniProt Q01543 1-452); settings: protein: recombinant; tags: N-terminal GST; dsDNA, one strand shown
# T1 sequence: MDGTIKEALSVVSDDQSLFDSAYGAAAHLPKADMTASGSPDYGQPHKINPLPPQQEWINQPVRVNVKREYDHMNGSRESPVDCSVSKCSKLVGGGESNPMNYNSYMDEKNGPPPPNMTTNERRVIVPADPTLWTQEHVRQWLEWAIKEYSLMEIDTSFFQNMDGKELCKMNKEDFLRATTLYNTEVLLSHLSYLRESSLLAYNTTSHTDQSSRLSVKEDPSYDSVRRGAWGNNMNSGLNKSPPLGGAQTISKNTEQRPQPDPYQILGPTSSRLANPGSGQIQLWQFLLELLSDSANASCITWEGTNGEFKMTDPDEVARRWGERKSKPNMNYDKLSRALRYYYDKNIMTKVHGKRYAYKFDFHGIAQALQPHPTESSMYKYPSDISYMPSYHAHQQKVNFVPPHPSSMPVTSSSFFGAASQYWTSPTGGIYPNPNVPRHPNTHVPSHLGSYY
# Summary of the method: (§1)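 Yeast served to express human transcription factors as GST fusions, which were then captured on glutathione beads and labelled with DNA barcodes. Pooled with a tag-only sample, they were incubated with 200 nmole of a 16-mer random double-stranded DNA library for 30 min at room temperature in Tris/NaCl/DTT/glycerol buffer, washed, crosslinked with 0.1% formaldehyde, ligated by proximity, amplified by PCR and sequenced. Dividing each hexamer's read frequency for a factor by its frequency for the tag-only sample gives the binding signal.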
# ELK1 = molecular target: T2, ELK1 (Homo sapiens, UniProt P19419 1-428); settings: protein: recombinant; tags: N-terminal GST; dsDNA, one strand shown
# T2 sequence: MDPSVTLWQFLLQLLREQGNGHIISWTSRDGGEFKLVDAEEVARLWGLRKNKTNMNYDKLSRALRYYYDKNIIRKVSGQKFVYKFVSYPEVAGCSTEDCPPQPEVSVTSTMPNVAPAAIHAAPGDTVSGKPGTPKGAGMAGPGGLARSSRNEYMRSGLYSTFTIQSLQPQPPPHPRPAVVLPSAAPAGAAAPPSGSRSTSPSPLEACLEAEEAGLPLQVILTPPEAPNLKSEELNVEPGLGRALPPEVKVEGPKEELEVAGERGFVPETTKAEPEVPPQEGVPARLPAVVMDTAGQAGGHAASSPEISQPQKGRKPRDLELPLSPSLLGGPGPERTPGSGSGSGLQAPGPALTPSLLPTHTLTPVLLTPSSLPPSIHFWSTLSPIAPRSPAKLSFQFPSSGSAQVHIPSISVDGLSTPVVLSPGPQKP
# Summary of the method: as §1
# GABPA = molecular target: T3, GABPA (Homo sapiens, UniProt Q06546 1-454); settings: protein: recombinant; tags: N-terminal GST; dsDNA, one strand shown
# T3 sequence: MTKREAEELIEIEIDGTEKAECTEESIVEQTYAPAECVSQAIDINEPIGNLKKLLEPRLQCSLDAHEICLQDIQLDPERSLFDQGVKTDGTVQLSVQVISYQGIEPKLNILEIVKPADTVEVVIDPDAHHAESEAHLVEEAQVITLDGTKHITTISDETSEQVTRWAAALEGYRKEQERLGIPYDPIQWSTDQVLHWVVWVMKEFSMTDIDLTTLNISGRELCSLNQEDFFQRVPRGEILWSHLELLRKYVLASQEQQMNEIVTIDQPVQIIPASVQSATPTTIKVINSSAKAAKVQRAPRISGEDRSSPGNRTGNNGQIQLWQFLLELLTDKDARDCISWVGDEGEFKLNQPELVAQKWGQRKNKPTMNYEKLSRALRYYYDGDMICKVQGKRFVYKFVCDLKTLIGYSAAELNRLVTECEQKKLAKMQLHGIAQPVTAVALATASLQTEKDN
# Summary of the method: as §1
# ERG = molecular target: T4, ERG (Homo sapiens, UniProt P11308 1-479); settings: protein: recombinant; tags: N-terminal GST; dsDNA, one strand shown
# T4 sequence: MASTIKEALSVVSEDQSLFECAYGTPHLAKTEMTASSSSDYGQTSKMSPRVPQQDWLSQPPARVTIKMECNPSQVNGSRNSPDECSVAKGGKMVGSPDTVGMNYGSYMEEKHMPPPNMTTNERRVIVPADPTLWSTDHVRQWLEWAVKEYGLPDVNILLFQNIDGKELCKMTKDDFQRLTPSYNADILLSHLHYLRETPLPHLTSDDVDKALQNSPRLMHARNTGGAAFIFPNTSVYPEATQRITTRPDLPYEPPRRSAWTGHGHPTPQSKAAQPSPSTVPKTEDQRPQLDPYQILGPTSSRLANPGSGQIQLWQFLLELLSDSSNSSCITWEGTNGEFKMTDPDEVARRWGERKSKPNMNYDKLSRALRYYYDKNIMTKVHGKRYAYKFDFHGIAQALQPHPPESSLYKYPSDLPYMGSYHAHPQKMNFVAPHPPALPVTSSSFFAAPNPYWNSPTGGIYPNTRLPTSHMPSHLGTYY
# Summary of the method: as §1
# ELF1 = ELF1 (Homo sapiens, UniProt P32519 1-619); settings: protein: recombinant; tags: N-terminal GST; dsDNA, one strand shown
# Summary of the method: as §1
# EHF = molecular target: T5, EHF (Homo sapiens, UniProt Q9NZC4 1-300); settings: protein: recombinant; tags: N-terminal GST; dsDNA, one strand shown
# T5 sequence: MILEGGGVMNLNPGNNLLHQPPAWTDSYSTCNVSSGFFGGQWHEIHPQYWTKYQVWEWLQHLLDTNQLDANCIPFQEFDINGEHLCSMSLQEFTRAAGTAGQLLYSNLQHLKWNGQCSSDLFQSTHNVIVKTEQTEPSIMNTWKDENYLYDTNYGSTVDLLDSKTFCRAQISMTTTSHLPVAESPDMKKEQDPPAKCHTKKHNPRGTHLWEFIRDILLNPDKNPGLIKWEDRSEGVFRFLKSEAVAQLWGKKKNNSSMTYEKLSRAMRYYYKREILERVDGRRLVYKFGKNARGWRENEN
# Summary of the method: as §1
# SPI1 = SPI1 (Homo sapiens, UniProt P17947 1-270); settings: protein: recombinant; tags: N-terminal GST; dsDNA, one strand shown
# Summary of the method: as §1
# SPIB = SPIB (Homo sapiens, UniProt Q01892 1-262); settings: protein: recombinant; tags: N-terminal GST; dsDNA, one strand shown
# Summary of the method: as §1
# ELK3 = molecular target: T6, ELK3 (Homo sapiens, UniProt P41970 1-407); settings: protein: recombinant; tags: N-terminal GST; dsDNA, one strand shown
# T6 sequence: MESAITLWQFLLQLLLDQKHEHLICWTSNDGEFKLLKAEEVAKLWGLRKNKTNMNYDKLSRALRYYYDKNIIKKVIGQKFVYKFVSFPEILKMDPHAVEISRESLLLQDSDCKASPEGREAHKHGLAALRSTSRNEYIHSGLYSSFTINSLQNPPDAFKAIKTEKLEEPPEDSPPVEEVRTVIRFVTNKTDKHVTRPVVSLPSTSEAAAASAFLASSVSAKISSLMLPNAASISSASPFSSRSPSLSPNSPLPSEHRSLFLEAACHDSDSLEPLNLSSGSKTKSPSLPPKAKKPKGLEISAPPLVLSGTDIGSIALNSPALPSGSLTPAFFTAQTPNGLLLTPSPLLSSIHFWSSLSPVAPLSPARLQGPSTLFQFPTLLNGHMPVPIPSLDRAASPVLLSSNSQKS
# Summary of the method: as §1
# FEV = molecular target: T7, FEV (Homo sapiens, UniProt Q99581 1-238); settings: protein: recombinant; tags: N-terminal GST; dsDNA, one strand shown
# T7 sequence: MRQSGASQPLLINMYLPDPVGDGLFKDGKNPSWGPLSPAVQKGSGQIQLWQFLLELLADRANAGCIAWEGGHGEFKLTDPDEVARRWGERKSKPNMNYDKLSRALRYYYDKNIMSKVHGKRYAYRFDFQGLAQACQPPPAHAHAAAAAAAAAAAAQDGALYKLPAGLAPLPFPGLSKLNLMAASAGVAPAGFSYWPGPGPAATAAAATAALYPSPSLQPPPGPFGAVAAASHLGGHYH
# Summary of the method: as §1
# ETV5 = ETV5 (Homo sapiens, UniProt P41161 1-510); settings: protein: recombinant; tags: N-terminal GST; dsDNA, one strand shown
# Summary of the method: as §1
# HSF1 = HSF1 (Homo sapiens, UniProt Q00613 1-529); settings: protein: recombinant; tags: N-terminal GST; chain copies: 3; dsDNA, one strand shown
# Summary of the method: as §1
# SPIC = molecular target: T8, SPIC (Homo sapiens, UniProt Q8N5J4 1-248); settings: protein: recombinant; tags: N-terminal GST; dsDNA, one strand shown
# T8 sequence: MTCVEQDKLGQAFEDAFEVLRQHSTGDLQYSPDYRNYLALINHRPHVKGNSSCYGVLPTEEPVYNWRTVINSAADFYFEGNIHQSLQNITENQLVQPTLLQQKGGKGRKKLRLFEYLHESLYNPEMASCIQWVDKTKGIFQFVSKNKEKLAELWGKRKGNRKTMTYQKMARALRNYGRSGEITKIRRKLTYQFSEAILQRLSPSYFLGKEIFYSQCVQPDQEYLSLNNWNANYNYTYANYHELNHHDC
# Summary of the method: as §1
# ELF4 = ELF4 (Homo sapiens, UniProt Q99607 1-663); settings: protein: recombinant; tags: N-terminal GST; dsDNA, one strand shown
# Summary of the method: as §1
# ELK4 = molecular target: T9, ELK4 (Homo sapiens, UniProt P28324-2 1-405); settings: protein: recombinant; tags: N-terminal GST; dsDNA, one strand shown
# T9 sequence: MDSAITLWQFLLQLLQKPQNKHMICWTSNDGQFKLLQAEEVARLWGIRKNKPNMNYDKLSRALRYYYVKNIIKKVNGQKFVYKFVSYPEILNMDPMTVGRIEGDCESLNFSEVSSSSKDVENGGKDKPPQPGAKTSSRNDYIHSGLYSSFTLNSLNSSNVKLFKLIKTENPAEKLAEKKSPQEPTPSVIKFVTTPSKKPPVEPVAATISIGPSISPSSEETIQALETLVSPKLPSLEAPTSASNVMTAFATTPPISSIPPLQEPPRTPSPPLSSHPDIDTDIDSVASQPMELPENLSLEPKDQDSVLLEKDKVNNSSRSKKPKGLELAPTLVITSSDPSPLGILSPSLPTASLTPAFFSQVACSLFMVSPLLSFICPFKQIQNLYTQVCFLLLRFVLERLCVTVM
# Summary of the method: as §1
# ETV2 = molecular target: T10, ETV2 (Homo sapiens, UniProt O00321 1-342); settings: protein: recombinant; tags: N-terminal GST; dsDNA, one strand shown
# T10 sequence: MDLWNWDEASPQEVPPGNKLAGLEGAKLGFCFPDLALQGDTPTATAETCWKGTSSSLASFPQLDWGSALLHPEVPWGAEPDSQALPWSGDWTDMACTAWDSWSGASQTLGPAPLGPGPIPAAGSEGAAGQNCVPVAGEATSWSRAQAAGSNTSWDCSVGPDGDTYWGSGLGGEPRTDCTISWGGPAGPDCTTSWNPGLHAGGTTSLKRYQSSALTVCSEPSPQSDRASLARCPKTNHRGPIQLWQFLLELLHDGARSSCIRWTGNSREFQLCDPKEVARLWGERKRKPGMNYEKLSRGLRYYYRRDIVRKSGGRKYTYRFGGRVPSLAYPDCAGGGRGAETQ
# Summary of the method: as §1
# ELF3 = molecular target: T11, ELF3 (Homo sapiens, UniProt P78545 1-371); settings: protein: recombinant; tags: N-terminal GST; dsDNA, one strand shown
# T11 sequence: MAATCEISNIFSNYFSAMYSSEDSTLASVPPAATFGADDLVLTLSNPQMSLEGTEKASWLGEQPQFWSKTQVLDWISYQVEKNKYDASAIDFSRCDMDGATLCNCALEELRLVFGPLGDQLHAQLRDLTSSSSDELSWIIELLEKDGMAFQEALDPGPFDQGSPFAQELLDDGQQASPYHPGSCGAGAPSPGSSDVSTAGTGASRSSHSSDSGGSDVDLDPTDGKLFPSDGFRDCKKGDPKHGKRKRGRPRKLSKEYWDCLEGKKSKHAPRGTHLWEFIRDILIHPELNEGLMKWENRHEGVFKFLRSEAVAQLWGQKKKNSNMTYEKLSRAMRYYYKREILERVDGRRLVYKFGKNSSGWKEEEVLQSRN
# Summary of the method: as §1
# CRX = CRX (Homo sapiens, UniProt O43186 1-299); settings: protein: recombinant; tags: N-terminal GST; dsDNA, one strand shown
# Summary of the method: as §1
# ETV1 = ETV1 (Homo sapiens, UniProt P50549 1-477); settings: protein: recombinant; tags: N-terminal GST; dsDNA, one strand shown
# Summary of the method: as §1
# Chain of HSF1 (Q00613 whole entry): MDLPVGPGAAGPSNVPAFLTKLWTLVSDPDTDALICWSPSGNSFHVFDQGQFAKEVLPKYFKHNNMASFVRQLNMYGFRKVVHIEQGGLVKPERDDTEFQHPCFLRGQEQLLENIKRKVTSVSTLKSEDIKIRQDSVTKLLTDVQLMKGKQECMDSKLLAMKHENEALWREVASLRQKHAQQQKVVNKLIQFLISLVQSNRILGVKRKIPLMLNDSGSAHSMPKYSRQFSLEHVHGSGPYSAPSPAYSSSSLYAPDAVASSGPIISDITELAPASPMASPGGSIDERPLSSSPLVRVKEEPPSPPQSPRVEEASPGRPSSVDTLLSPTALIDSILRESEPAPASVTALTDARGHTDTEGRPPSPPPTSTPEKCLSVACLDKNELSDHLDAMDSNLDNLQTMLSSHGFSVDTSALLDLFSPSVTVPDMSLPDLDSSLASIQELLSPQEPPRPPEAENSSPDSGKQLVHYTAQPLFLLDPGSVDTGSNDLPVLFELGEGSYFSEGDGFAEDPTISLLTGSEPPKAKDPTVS
# Chain of CRX (O43186 whole entry): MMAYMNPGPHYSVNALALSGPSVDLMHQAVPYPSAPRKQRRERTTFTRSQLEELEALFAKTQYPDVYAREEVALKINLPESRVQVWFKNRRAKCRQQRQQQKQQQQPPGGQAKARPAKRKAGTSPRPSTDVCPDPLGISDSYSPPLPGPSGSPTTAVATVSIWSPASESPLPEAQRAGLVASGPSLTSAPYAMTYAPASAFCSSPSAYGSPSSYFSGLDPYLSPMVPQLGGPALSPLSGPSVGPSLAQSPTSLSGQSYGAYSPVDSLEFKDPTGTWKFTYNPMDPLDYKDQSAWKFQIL
# Chain of ETV1 (P50549 whole entry): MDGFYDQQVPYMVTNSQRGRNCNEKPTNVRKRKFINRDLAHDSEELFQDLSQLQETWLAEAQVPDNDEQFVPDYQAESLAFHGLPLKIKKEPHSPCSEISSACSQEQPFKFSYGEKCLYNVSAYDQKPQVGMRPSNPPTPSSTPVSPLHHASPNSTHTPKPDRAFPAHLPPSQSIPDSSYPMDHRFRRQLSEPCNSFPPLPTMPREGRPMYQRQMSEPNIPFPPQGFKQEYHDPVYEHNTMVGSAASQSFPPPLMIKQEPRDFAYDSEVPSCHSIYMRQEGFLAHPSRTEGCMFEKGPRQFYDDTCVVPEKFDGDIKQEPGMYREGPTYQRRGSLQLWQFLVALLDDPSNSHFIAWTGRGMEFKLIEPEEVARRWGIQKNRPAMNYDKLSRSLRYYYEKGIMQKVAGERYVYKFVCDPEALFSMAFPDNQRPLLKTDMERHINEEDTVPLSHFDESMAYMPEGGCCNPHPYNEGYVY
# Chain of ETV5 (P41161 whole entry): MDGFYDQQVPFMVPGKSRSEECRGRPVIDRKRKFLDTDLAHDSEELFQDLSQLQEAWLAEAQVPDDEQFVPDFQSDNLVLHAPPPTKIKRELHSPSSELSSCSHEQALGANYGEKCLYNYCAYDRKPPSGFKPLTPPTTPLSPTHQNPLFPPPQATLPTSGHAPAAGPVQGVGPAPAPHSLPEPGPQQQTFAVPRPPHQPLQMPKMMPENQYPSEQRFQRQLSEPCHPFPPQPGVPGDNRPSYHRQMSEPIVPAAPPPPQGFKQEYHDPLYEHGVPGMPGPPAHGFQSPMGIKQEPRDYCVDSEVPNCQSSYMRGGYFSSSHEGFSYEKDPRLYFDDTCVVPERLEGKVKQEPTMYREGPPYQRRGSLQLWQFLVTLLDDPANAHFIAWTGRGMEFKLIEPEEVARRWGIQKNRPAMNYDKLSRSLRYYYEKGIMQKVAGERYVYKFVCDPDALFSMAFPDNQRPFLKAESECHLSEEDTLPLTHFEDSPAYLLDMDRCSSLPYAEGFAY
# Chain of SPIB (Q01892 whole entry): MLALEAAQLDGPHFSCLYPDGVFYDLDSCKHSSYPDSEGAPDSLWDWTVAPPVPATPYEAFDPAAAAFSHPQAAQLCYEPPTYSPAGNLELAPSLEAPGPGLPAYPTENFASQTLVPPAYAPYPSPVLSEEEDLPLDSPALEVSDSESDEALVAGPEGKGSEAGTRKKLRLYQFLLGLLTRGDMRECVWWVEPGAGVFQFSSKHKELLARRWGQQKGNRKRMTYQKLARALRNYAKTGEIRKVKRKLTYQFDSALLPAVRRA
# Chain of ELF1 (P32519 whole entry): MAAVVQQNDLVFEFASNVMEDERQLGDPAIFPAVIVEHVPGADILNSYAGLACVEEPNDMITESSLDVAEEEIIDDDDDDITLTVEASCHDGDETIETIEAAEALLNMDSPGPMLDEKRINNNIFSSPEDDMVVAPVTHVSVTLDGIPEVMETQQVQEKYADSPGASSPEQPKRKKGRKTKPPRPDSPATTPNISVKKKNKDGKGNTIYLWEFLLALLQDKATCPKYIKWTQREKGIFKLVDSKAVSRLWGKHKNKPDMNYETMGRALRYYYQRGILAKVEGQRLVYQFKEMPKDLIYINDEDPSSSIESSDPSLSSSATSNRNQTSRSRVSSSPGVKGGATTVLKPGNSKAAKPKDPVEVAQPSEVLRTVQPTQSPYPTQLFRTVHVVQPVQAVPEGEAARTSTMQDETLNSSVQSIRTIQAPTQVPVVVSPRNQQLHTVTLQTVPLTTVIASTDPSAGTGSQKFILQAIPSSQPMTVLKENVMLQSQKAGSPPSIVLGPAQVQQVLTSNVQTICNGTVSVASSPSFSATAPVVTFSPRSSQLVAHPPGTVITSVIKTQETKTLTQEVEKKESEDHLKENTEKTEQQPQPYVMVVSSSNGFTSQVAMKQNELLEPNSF
# Chain of ELF4 (Q99607 whole entry): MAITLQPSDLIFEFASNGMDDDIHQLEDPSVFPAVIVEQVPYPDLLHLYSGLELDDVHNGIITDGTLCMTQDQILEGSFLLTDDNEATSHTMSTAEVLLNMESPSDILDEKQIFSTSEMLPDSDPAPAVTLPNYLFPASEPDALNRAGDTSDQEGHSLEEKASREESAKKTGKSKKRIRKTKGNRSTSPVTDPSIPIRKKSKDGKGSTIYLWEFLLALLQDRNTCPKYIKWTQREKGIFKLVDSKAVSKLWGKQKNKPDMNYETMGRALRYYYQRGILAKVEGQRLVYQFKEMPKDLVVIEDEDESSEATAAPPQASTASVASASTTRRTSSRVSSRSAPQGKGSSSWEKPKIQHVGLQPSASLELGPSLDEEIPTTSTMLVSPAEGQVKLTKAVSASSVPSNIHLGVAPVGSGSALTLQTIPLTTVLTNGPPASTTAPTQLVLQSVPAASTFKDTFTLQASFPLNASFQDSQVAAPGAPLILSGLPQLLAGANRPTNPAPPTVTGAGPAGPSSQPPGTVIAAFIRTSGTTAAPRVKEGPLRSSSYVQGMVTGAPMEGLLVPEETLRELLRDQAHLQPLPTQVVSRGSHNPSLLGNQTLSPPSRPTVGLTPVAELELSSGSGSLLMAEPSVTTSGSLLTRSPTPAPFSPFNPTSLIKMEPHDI
sequence,measurement,setting,value
TCTGCT,binding signal,FLI1,"1.26 fold enrichment (6-mer frequency, TF over GST control)"
same,binding signal,ELK1,"1.3 fold enrichment (6-mer frequency, TF over GST control)"
same,binding signal,GABPA,"1.33 fold enrichment (6-mer frequency, TF over GST control)"
same,binding signal,ERG,"1.22 fold enrichment (6-mer frequency, TF over GST control)"
same,binding signal,ELF1,"1.45 fold enrichment (6-mer frequency, TF over GST control)"
same,binding signal,EHF,"1.55 fold enrichment (6-mer frequency, TF over GST control)"
same,binding signal,SPI1,"1.27 fold enrichment (6-mer frequency, TF over GST control)"
same,binding signal,SPIB,"1.22 fold enrichment (6-mer frequency, TF over GST control)"
same,binding signal,ELK3,"1.2 fold enrichment (6-mer frequency, TF over GST control)"
same,binding signal,FEV,"1.28 fold enrichment (6-mer frequency, TF over GST control)"
same,binding signal,ETV5,"1.29 fold enrichment (6-mer frequency, TF over GST control)"
same,binding signal,HSF1,"1.33 fold enrichment (6-mer frequency, TF over GST control)"
same,binding signal,SPIC,"1.43 fold enrichment (6-mer frequency, TF over GST control)"
same,binding signal,ELF4,"1.3 fold enrichment (6-mer frequency, TF over GST control)"
same,binding signal,ELK4,"1.57 fold enrichment (6-mer frequency, TF over GST control)"
same,binding signal,ETV2,"1.53 fold enrichment (6-mer frequency, TF over GST control)"
same,binding signal,ELF3,"1.11 fold enrichment (6-mer frequency, TF over GST control)"
same,binding signal,CRX,"1.33 fold enrichment (6-mer frequency, TF over GST control)"
same,binding signal,ETV1,"1.32 fold enrichment (6-mer frequency, TF over GST control)"
